# Assay results published in paper PMC7862700, “An all-to-all approach to the identification of sequence-specific readers for epigenetic DNA modifications on cytosine”.
# Key:
# Experiment in all cases: DAPPL (digital affinity profiling via proximity ligation, sequencing); 10 mM Tris-HCl pH 7.5, 50 mM NaCl, 1 mM DTT, 4% glycerol, room temperature, 30 min; GST-TFs on glutathione beads, 16-mer random dsDNA library, 0.1% formaldehyde crosslink after washing; high values mean tight binding
# [1] = target: T1, FEV (Homo sapiens, UniProt Q99581 1-238); settings: protein: recombinant; tags: N-terminal GST; dsDNA, one strand shown
# T1 sequence: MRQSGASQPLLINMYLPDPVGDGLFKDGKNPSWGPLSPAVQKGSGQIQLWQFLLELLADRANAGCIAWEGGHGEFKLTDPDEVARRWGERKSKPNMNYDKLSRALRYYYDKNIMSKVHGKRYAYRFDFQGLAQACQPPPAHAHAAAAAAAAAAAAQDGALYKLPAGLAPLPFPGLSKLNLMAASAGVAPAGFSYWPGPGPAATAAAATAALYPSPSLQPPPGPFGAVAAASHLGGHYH
# Summary of the method: (§1)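 Sequencing on an Illumina NextSeq500 followed washing, crosslinking with 0.1% formaldehyde, proximity ligation (BsaI/T4 ligase, 1 h, 37 °C) and PCR amplification of pools that had been incubated for 30 min at room temperature with 200 nmole of a random double-stranded 16-mer DNA library in Tris/NaCl/DTT/glycerol buffer. Each pool held DNA-barcoded human transcription factors, expressed in yeast as GST fusions and captured on glutathione beads, plus a tag-only sample. Binding signal is a hexamer's read frequency for a factor divided by its frequency in the tag-only sample.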
# [2] = target: ETV5 (Homo sapiens, UniProt P41161 1-510); settings: protein: recombinant; tags: N-terminal GST; dsDNA, one strand shown
# Summary of the method: as §1
# [3] = target: HSF1 (Homo sapiens, UniProt Q00613 1-529); settings: protein: recombinant; tags: N-terminal GST; chain copies: 3; dsDNA, one strand shown
# Summary of the method: as §1
# [4] = target: T2, SPIC (Homo sapiens, UniProt Q8N5J4 1-248); settings: protein: recombinant; tags: N-terminal GST; dsDNA, one strand shown
# T2 sequence: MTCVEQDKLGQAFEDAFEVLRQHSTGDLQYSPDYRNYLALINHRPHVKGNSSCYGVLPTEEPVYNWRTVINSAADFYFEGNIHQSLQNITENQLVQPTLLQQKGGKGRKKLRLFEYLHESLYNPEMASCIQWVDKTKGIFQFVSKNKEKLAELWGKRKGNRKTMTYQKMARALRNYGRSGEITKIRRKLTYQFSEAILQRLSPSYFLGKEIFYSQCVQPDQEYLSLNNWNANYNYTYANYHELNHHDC
# Summary of the method: as §1
# [5] = target: ELF4 (Homo sapiens, UniProt Q99607 1-663); settings: protein: recombinant; tags: N-terminal GST; dsDNA, one strand shown
# Summary of the method: as §1
# [6] = target: T3, ELK4 (Homo sapiens, UniProt P28324-2 1-405); settings: protein: recombinant; tags: N-terminal GST; dsDNA, one strand shown
# T3 sequence: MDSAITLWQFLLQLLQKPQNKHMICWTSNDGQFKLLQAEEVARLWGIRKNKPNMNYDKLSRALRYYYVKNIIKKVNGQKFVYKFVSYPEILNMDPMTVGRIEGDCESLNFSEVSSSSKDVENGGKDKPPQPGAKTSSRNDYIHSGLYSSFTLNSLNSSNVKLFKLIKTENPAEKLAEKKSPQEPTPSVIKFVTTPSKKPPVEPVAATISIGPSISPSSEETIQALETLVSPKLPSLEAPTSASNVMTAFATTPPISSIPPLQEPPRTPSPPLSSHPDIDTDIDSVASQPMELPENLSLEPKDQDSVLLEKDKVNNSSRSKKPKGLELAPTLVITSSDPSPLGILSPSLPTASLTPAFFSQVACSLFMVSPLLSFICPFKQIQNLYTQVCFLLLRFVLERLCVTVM
# Summary of the method: as §1
# [7] = target: T4, ETV2 (Homo sapiens, UniProt O00321 1-342); settings: protein: recombinant; tags: N-terminal GST; dsDNA, one strand shown
# T4 sequence: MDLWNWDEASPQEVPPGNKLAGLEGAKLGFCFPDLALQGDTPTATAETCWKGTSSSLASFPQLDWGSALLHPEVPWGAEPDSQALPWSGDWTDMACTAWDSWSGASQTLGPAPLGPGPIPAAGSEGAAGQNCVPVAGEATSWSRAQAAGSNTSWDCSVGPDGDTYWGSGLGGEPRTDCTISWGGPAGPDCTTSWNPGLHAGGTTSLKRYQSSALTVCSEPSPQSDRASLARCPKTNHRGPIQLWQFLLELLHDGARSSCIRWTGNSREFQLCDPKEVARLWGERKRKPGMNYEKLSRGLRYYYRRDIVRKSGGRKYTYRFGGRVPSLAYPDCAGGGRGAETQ
# Summary of the method: as §1
# [8] = target: T5, ELF3 (Homo sapiens, UniProt P78545 1-371); settings: protein: recombinant; tags: N-terminal GST; dsDNA, one strand shown
# T5 sequence: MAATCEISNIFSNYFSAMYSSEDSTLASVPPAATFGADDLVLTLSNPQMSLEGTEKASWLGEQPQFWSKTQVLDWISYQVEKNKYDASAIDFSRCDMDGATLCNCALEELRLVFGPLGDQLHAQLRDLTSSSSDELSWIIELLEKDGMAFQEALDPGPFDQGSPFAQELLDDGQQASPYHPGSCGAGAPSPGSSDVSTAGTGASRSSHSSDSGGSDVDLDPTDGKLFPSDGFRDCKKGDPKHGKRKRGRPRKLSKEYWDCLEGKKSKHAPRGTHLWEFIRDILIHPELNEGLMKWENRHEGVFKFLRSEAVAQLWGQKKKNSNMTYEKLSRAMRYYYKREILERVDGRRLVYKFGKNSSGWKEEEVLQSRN
# Summary of the method: as §1
# [9] = target: CRX (Homo sapiens, UniProt O43186 1-299); settings: protein: recombinant; tags: N-terminal GST; dsDNA, one strand shown
# Summary of the method: as §1
# [10] = target: ETV1 (Homo sapiens, UniProt P50549 1-477); settings: protein: recombinant; tags: N-terminal GST; dsDNA, one strand shown
# Summary of the method: as §1
# [11] = target: T6, ERF (Homo sapiens, UniProt P50548 1-548); settings: protein: recombinant; tags: N-terminal GST; dsDNA, one strand shown
# T6 sequence: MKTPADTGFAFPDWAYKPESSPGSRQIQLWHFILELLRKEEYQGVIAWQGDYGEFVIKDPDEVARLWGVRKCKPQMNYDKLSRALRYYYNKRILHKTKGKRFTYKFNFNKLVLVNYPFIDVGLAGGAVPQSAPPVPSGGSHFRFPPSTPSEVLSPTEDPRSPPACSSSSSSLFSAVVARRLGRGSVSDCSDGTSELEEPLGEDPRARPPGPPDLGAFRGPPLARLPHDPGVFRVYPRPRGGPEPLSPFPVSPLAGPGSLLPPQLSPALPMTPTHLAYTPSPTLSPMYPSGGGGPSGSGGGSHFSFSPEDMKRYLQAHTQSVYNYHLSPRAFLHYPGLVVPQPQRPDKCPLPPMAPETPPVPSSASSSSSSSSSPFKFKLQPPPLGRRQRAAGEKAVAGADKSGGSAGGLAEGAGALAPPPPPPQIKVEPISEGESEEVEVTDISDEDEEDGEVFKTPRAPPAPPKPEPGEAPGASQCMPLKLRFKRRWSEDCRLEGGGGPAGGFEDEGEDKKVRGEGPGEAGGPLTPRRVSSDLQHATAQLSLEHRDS
# Summary of the method: as §1
# [12] = target: T7, ETV3L (Homo sapiens, UniProt Q6ZN32 1-361); settings: protein: recombinant; tags: N-terminal GST; dsDNA, one strand shown
# T7 sequence: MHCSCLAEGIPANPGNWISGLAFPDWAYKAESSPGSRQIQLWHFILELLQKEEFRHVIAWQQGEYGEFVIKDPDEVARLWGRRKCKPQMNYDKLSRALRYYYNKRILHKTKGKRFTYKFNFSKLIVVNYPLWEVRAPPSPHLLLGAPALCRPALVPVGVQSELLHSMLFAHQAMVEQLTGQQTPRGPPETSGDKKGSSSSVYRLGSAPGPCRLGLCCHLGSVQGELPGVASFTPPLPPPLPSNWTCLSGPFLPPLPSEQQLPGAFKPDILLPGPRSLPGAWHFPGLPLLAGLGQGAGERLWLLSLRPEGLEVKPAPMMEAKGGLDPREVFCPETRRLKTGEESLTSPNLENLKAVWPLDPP
# Summary of the method: as §1
# [13] = target: T8, ETS2 (Homo sapiens, UniProt P15036 1-469); settings: protein: recombinant; tags: N-terminal GST; dsDNA, one strand shown
# T8 sequence: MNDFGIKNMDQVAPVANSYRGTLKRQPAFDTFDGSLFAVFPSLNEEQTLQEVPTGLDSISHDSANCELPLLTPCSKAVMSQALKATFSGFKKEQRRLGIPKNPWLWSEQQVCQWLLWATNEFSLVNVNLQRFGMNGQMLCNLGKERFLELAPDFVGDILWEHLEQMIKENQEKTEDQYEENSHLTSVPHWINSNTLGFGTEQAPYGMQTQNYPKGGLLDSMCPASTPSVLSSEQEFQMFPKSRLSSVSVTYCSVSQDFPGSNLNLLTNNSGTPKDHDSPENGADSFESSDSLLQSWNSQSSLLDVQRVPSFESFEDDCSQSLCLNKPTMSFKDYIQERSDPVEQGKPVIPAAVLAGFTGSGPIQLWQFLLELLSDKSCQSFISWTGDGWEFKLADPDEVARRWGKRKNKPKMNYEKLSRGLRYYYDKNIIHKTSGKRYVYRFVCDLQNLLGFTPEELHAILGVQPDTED
# Summary of the method: as §1
# [14] = target: T9, SPDEF (Homo sapiens, UniProt O95238 1-335); settings: protein: recombinant; tags: N-terminal GST; dsDNA, one strand shown
# T9 sequence: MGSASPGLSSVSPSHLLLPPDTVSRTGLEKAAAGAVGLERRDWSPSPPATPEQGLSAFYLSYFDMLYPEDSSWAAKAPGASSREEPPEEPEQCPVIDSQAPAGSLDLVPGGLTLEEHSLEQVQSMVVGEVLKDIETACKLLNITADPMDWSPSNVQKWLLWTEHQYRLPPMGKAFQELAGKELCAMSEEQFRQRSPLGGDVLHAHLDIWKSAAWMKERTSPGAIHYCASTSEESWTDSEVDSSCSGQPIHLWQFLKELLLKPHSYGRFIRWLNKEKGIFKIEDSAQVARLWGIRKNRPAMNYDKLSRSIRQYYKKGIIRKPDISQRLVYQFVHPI
# Summary of the method: as §1
# [15] = target: T10, ETV7 (Homo sapiens, UniProt Q9Y603 1-341); settings: protein: recombinant; tags: N-terminal GST; dsDNA, one strand shown
# T10 sequence: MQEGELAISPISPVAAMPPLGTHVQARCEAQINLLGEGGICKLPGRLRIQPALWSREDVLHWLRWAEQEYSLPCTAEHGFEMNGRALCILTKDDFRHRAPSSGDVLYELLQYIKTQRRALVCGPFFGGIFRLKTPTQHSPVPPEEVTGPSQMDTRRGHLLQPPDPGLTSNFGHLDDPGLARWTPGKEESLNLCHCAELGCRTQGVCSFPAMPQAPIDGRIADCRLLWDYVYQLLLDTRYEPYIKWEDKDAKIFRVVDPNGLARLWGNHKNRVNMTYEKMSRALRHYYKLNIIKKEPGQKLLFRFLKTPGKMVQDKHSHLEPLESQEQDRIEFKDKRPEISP
# Summary of the method: as §1
# [16] = target: T11, ELF5 (Homo sapiens, UniProt Q9UKW6-2 1-255); settings: protein: recombinant; tags: N-terminal GST; dsDNA, one strand shown
# T11 sequence: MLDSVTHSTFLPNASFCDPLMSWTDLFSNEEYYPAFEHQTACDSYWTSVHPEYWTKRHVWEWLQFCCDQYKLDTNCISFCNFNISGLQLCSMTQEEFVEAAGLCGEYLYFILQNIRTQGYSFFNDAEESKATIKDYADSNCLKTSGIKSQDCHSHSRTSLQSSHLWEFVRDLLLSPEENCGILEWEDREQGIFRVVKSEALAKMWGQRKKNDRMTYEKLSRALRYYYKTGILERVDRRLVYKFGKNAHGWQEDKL
# Summary of the method: as §1
# [17] = target: T12, ETV3 (Homo sapiens, UniProt P41162-2 1-143); settings: protein: recombinant; tags: N-terminal GST; dsDNA, one strand shown
# T12 sequence: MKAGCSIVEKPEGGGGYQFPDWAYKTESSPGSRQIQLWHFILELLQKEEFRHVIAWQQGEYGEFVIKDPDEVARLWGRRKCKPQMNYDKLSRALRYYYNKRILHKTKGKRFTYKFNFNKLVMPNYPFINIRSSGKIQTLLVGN
# Summary of the method: as §1
# [18] = target: ETV6 (Homo sapiens, UniProt P41212 1-452); settings: protein: recombinant; tags: N-terminal GST; dsDNA, one strand shown
# Summary of the method: as §1
# ETV6, sequence (P41212 whole entry): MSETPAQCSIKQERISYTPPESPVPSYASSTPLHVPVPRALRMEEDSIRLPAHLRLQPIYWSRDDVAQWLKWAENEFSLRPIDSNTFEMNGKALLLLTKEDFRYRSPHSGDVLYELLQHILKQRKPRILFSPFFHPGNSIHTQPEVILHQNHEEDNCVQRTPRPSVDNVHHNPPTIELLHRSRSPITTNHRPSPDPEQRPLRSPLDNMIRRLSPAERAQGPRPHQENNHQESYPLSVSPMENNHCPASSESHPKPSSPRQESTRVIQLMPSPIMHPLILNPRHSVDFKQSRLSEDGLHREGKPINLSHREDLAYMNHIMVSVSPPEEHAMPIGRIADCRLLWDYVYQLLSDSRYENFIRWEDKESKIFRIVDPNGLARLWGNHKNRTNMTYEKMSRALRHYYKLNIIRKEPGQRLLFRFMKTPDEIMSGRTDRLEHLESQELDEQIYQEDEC
# CRX, sequence (O43186 whole entry): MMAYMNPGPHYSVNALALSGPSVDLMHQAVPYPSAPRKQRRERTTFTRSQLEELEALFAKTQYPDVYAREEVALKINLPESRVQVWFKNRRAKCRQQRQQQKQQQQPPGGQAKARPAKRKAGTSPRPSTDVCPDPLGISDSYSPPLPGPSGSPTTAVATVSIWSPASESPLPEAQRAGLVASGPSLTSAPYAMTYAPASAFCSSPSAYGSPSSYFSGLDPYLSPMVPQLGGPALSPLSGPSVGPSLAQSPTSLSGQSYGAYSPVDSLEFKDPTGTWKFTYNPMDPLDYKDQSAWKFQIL
# HSF1, sequence (Q00613 whole entry): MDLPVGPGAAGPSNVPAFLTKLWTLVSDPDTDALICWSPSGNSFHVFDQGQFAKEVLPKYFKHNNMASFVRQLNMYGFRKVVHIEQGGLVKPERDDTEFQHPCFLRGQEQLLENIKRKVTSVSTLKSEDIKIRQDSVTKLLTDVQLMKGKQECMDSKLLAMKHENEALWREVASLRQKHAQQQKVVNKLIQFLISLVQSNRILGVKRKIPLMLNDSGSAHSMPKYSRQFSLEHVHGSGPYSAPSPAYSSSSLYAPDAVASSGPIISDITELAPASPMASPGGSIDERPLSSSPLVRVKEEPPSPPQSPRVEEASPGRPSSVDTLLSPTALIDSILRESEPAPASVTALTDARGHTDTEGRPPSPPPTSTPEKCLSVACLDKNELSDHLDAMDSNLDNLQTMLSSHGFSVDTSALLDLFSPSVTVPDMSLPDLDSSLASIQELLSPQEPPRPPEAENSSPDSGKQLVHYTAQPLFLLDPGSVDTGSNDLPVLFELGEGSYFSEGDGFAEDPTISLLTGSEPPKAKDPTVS
# ETV5, sequence (P41161 whole entry): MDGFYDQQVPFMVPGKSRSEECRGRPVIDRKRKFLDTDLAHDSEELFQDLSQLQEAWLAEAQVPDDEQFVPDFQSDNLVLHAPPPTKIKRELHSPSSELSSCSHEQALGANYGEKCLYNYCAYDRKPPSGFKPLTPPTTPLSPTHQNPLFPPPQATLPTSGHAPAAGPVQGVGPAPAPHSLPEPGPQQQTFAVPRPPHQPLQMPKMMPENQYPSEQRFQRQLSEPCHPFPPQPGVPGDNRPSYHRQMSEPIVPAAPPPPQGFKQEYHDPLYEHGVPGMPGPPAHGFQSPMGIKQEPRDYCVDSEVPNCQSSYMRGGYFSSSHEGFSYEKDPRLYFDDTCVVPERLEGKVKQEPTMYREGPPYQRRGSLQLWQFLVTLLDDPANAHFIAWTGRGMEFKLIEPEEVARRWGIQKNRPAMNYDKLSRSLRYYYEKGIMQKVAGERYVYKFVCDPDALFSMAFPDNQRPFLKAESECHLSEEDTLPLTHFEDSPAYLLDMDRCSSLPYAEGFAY
# ETV1, sequence (P50549 whole entry): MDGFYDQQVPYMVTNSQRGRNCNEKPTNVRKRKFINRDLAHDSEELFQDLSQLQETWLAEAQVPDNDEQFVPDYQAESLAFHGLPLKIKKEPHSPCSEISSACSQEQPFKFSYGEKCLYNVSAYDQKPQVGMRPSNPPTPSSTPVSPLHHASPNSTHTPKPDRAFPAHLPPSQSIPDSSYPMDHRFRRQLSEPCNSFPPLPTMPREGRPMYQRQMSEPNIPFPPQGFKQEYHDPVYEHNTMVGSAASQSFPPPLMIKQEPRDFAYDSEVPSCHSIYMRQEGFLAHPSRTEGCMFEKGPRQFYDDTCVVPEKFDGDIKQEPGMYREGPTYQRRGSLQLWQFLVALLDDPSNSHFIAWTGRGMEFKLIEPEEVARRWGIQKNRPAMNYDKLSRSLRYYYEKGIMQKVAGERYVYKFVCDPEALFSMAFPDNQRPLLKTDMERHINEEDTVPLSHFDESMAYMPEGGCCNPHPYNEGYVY
# ELF4, sequence (Q99607 whole entry): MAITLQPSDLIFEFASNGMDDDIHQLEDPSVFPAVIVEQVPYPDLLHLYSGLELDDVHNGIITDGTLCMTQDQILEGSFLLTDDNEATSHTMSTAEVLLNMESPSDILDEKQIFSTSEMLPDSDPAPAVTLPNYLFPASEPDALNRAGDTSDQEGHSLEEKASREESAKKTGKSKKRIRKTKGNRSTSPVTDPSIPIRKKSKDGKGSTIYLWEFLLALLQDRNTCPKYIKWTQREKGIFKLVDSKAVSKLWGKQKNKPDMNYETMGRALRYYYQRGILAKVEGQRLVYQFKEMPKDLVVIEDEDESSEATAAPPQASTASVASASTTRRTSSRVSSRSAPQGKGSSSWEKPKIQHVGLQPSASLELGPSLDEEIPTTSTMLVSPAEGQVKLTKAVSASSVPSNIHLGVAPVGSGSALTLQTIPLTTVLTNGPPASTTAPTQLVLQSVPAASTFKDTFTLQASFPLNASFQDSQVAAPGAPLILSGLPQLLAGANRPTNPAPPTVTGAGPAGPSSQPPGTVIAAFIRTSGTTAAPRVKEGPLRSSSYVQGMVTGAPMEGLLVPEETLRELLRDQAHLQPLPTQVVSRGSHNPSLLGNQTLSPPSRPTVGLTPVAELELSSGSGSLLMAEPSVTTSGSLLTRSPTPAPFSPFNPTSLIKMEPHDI
sequence,measurement,setting,value
ATAATT,binding signal,[1],"1.25 fold enrichment (6-mer frequency, TF over GST control)"
same,binding signal,[2],"1.37 fold enrichment (6-mer frequency, TF over GST control)"
same,binding signal,[3],"1.76 fold enrichment (6-mer frequency, TF over GST control)"
same,binding signal,[4],"1.41 fold enrichment (6-mer frequency, TF over GST control)"
same,binding signal,[5],"1.25 fold enrichment (6-mer frequency, TF over GST control)"
same,binding signal,[6],"1.33 fold enrichment (6-mer frequency, TF over GST control)"
same,binding signal,[7],"1.5 fold enrichment (6-mer frequency, TF over GST control)"
same,binding signal,[8],"1.34 fold enrichment (6-mer frequency, TF over GST control)"
same,binding signal,[9],"2.16 fold enrichment (6-mer frequency, TF over GST control)"
same,binding signal,[10],"1.34 fold enrichment (6-mer frequency, TF over GST control)"
same,binding signal,[11],"1.33 fold enrichment (6-mer frequency, TF over GST control)"
same,binding signal,[12],"1.4 fold enrichment (6-mer frequency, TF over GST control)"
same,binding signal,[13],"1.31 fold enrichment (6-mer frequency, TF over GST control)"
same,binding signal,[14],"1.23 fold enrichment (6-mer frequency, TF over GST control)"
same,binding signal,[15],"1.31 fold enrichment (6-mer frequency, TF over GST control)"
same,binding signal,[16],"1.31 fold enrichment (6-mer frequency, TF over GST control)"
same,binding signal,[17],"1.32 fold enrichment (6-mer frequency, TF over GST control)"
same,binding signal,[18],"1.45 fold enrichment (6-mer frequency, TF over GST control)"
